Compounds without any hit were thinned out: in the full panel of roughly 83,000, 20% have a hit.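 Cell lines were cultured in 96-well plates, exposed to a single compound concentration, and assessed for percent growth 48 hours later.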 Values without a mark were called inactive. Activity calls are given as the source filed them. How the source made its calls: active means growth percent below 10; inactive means the rest.
Experiments:
Assay in all cases: NCI-60 one-dose screen, 48 h (100 = growth as untreated, 0 = no growth, -100 = all killed)
Conditions in all cases: 10 µM unless noted
NCI-H23 lung = test system: NCI-H23 lung
NCI-H226 lung = test system: NCI-H226 lung
NCI-H322M lung = test system: NCI-H322M lung
HOP-62 NSCLC = test system: HOP-62 NSCLC
NCI-H460 lung = test system: NCI-H460 lung
NCI-H522 lung = test system: NCI-H522 lung
A549/ATCC NSCLC = test system: A549/ATCC NSCLC
786-0 renal = test system: 786-0 renal
COLO 205 colon = test system: COLO 205 colon
HOP-92 NSCLC = test system: HOP-92 NSCLC

Compound	growth (NCI-H23 lung)	growth (NCI-H226 lung)	growth (NCI-H322M lung)	growth (HOP-62 NSCLC)	growth (NCI-H460 lung)	growth (NCI-H522 lung)	growth (A549/ATCC NSCLC)	growth (786-0 renal)	growth (COLO 205 colon)	growth (HOP-92 NSCLC)
CC/C(Cc1ccccc1)=C(\c1ccc(OCCCN(C)C)cc1)c1ccc(OC(=O)NCc2ccccc2)cc1	92.9%	86.4%	87.2%	85.7%	7.02% (active)	95.5%	61.9%	62%	4.67% (active)	
CNC(=O)c1cc(Oc2ccc3c(c2)sc2nc(-c4ccc(OC)cc4)cn23)ccn1	41.2%	61.6%	56.7%	19.4%	6.83% (active)	38.1%	15.9%	29.3%	0.159% (active)	
CN(CCC(=O)c1ccccc1)CCC(=O)c1ccccc1	91.5%	97.4%	96.4%	100%	97.9%	-87.7% (active)	97.7%	65.4%	89.3%	72.6%
CCC1S/C(=N\N=C(\C)c2cc3cc(Cl)ccc3o2)N(c2ccccc2)C1=O (stereo not given)	90.7%	113%	82.4%	100%	122%	160%	132%	85.8%	118%	71%
CN1CCN(c2ccc(NC(=O)c3cncnc3Nc3ccc(OCc4cccc(F)c4)c(Cl)c3)cc2)CC1	78%	94.9%	81.1%	33.1%	5.33% (active)	103%	57%	56%	6.12% (active)	57.1%
Cc1ccc(-c2nc(-c3cn(C)c4ncccc34)cs2)cc1	-7.81% [100 µM] (active)	-35.3% [100 µM] (active)	-32% [100 µM] (active)	-63.3% [100 µM] (active)	-48.5% [100 µM] (active)	6.25% [100 µM] (active)	7.36% [100 µM] (active)	-52.8% [100 µM] (active)	-60.5% [100 µM] (active)	-47.2% [100 µM] (active)
COCCn1cc(-c2csc(-c3c[nH]c4ccc(Br)cc34)n2)c2cccnc21	32.3%	58%	59.5%	45.4%	20.7%	-28.3% (active)	23.1%	-4.75% (active)	24.9%	2.14% (active)
COC(=O)N1CC(Oc2ccccn2)C2CC1c1ccccc1O2 (stereo not given)	94%	104%	119%	100%	100%	97.6%	98.6%	104%	102%	
COc1cc(-c2nc3c(ncc4ccc(=O)n(-c5ccccc5)c43)s2)cc(OC)c1OC	80.5%	63.3%	73.6%	88.6%	84.3%	64.8%	86.3%	46.7%	79.2%	19.1%
CCN1CCN(CC(=O)Nc2nc3ccc(NCc4ccc(F)cc4)cc3s2)CC1	90%	90.9%	94.3%	91.8%	98.8%	104%	99.8%	93%	78%	61.3%
CCOC(=O)c1c(C)nc2c(c1N)CC(=O)N2Cc1ccc(OC)cc1	33.7%	17.4%	41%	-7.19% (active)	5.12% (active)	-1.06% (active)	25.8%	6.69% (active)	95.4%	-4.45% (active)
CCCCC#Cc1c(I)n(C)c(=O)[nH]c1=O	14.4%	39.8%	101%	93.9%	103%	-13.4% (active)	70.9%	98.2%	-36.8% (active)	-89.7% (active)
Cc1ccc(C)c(/C=C2\CN(C(=O)OC(C)(C)C)C/C(=C\c3cc(C)ccc3C)C2=O)c1	49.7%	89%	93.9%	93.4%	45.3%	46.1%	80.5%	74.5%	30.9%	
COc1ccc(CCN(CC(=O)N(CC(N)=O)C2CCC[C@@H]2OCc2ccccc2)C(=O)CN(C(=O)CN(CCc2ccc(Cl)cc2)C(=O)CN(C(=O)CN(C)Cc2ccccc2F)[C@H](C)C2CCCCC2)[C@H](C)C2CCCCC2)cc1OC (stereo not given in full)	31.9%	53.5%	40.6%	41.8%	28.3%	24.5%	23.4%	44%	-17.4% (active)	10.3%
COc1ccc(/C=C(/C(=O)n2cnnn2)c2cc(OC)c(OC)c(OC)c2)cc1	41.8%	40.7%	50.8%	25.6%	12.7%	20.6%	29%	35.5%	-3.15% (active)	69.3%
O=C(O)/C=C/C(=O)Nc1cccc(Cn2nnc3cc(Cl)c(Cl)cc32)c1	97.3%	89.8%	101%	98.4%	105%	96.2%	102%	99.7%	112%	
N[C@H]1CCC[C@@H]1NCCCCN1C(=O)c2cccc3cc([N+](=O)[O-])cc(c23)C1=O	47.7%	34.4%	53.4%	38.4%	13.7%	38.4%	27.6%	31%	26%	
Cc1cccc2c1C[C@@]1(C2=O)C(c2ccc(C(C)(C)C)cc2)=NOS1=O (stereo not given in full)	83.2%	80.7%	92.2%	90%	92.2%	90.8%	90.3%	99.7%	105%	74.3%
O=C(/C=C/c1ccc(Oc2ccc(Br)cc2)cc1)c1ccc(Br)cc1	95.3%	103%	95.3%	99.9%	105%	91.1%	94.4%	101%	113%	91.6%
C=C1C(=O)O[C@H]2[C@H]1CC/C(COC(=O)c1cc3cc(Cl)ccc3[nH]1)=C\CC[C@@]1(C)O[C@@H]21	-64.9% (active)	-64.2% (active)	44.3%	-63.6% (active)	6.97% (active)	-81.1% (active)	-67.5% (active)	-90.5% (active)	-77.6% (active)	
Nc1ccc(-c2csc(-n3[nH]c(=O)ccc3=O)n2)cc1	98%	92.2%	103%	107%	102%	93.4%	101%	87.1%	109%	
CCN1C(=O)N(CC)C2C1NC(=S)N2/N=C/c1ccc(OC)cc1 (stereo not given)	74.9%	78.8%	79.4%	59.5%	26.1%	16.8%	41.7%	62.1%	41.7%	70.5%
COc1ccc(/C=C(/c2ccccc2)[N+](=O)[O-])c(OC)c1	21.1%	59.9%	46.1%	4.17% (active)	2.72% (active)	-13.2% (active)	7.88% (active)	-66.1% (active)	-26.9% (active)	-25.4% (active)
Cc1ccc(-c2nc(SCc3nc4cc(Cl)c(Cl)cc4[nH]3)[nH]c(=O)c2C#N)cc1	99.2%	103%	101%	91.9%	112%	89.1%	93.1%	94.5%	107%	104%
N#Cc1nc(-c2ccccc2)oc1S(=O)(=O)N1CCN(c2ccc(F)cc2)CC1	80.8%	85.7%	91.6%	112%	102%	2.64% (active)	101%	64.9%	33.6%	
O=C(NC(Cc1nnc2n(Cc3ccccc3)c(=O)c3c4c(sc3n12)CCCC4)c1ccccc1)c1ccccc1 (stereo not given)	90.9%	113%	93.3%	71.1%	94.4%	94.8%	90.4%	81%	107%	74.6%
Oc1c(CN2CCCC2)cc(CSCc2ccccc2)c2cccnc12	11.8%	-4.43% (active)	-0.478% (active)	4.78% (active)	2.01% (active)	12.9%	9.29% (active)	6.65% (active)	51%	

Reference: PubChem BioAssay (NCI)
